What all share (test): NCI-60 one-dose screen, 48 h (100 = growth as untreated, 0 = no growth, -100 = all killed)
What all share (settings): 10 µM

In experiment [1] the test system is MOLT-4 leukemia.
Experiment [2] relates to SR leukemia.
Experiment [3] relates to RPMI-8226 leukemia.
Experiment [4] deals with OVCAR-8 ovarian.
Experiment [5] deals with OVCAR-5 ovarian.
The subject of experiment [6] is OVCAR-4 ovarian.
In experiment [7] the test system is SK-OV-3 ovarian.
Experiment [8] has as its system IGROV1 ovarian.
In experiment [9] the test system is OVCAR-3 ovarian.
Experiment [10] deals with HS 578T breast.

Values joined by “and” are separate entries in the source; they are usually repeats but may differ in a detail not shown here. Equal values may be shown once. Compounds without any hit were thinned out: in the full panel of roughly 83,000, 20% have a hit.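 96-well plates, one dose, 48 hours. Percent growth reported; active if below 10.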 Active and inactive are the calls of the source.

For `COC1CC2C=C(C)/C=C/C=C/C(=O)NC(c3ccccc3)C/C=C/CCC(O)CC(=O)C2=C1O` (centres undefined), the growth in experiment [1] is -59.5% (active); in experiment [2], 2.86% (active); in experiment [3], -40.8% (active); in experiment [4] it was -69.1% (active); in experiment [5] it was -95.6% (active); in [6], -78.4% (active). Also, the growth in experiment [7] was -91.4% (active); in experiment [8], -90.2% (active); in experiment [9] it was -83.9% (active); in experiment [10], -51.4% (active).

Consider `Cc1ccc(C(=O)C2C(c3ccccc3)N2C2CCCCC2)cc1` (centres undefined), for which the growth in [1] is 94.9% (inactive) and 93.3% (inactive); in experiment [2], 94.4% (inactive) and 97.4% (inactive); in [3] it was 78.5% (inactive) and 94.1% (inactive); in experiment [4] it was 103% (inactive) and 101% (inactive); in experiment [5], 97.4% (inactive) and 95.9% (inactive); in [6] it was 98.4% (inactive) and 87.2% (inactive). Further, the growth is 102% (inactive) and 96.2% (inactive) in [7]; 119% (inactive) and 92.4% (inactive) in experiment [8]; 114% (inactive) and 108% (inactive) in experiment [9]; 102% (inactive) and 97.1% (inactive) in experiment [10].

As for `Cn1c(O)c(N=O)c(=O)n(C)c1=O`, the growth in [1] was 101% (inactive) and 99.9% (inactive); in experiment [2], 103% (inactive) and 80% (inactive); in experiment [3], 110% (inactive) and 92% (inactive); in experiment [4], 99.6% (inactive) and 111% (inactive); in experiment [5] it was 116% (inactive) and 98.1% (inactive); in experiment [6] it was 116% (inactive) and 111% (inactive). Also, the growth in experiment [7] is 108% (inactive) and 104% (inactive); in [8], 111% (inactive) and 114% (inactive); in experiment [9], 101% (inactive) and 94.8% (inactive); in experiment [10], 97.1% (inactive) and 98.9% (inactive).

As to `CC/C(=C/c1ccc(OC)cc1)[N+](=O)[O-]`, the growth in [1] is 3.8% (active); in experiment [2], 1.84% (active); in [3], -8.7% (active); in experiment [4], 1.78% (active); in experiment [5], 10.9% (inactive); in experiment [6] it was 62% (inactive). Also, the growth in [7] is 104% (inactive); in [8] it was 11.7% (inactive); in experiment [9] it was -54.6% (active); in experiment [10], 90.2% (inactive).

As for `Oc1c(I)cc(I)cc1I`, the growth in experiment [1] was 98.9% (inactive); in experiment [2], 101% (inactive); in experiment [3], 94% (inactive); in [4], 101% (inactive); in experiment [5], 98.6% (inactive); in [6], 104% (inactive). Moreover, the growth is 109% (inactive) in experiment [7], 112% (inactive) in [8], 124% (inactive) in experiment [9] and 119% (inactive) in experiment [10].

Take `NC(=O)c1cc([N+](=O)[O-])c(Cl)c([N+](=O)[O-])c1`: the growth is -13.3% (active) in [1]; -3.5% (active) in experiment [2]; -10.4% (active) in experiment [3]; 85.1% (inactive) in [4]; 111% (inactive) in experiment [5]; 71.8% (inactive) in experiment [6]. The growth is 104% (inactive) in [7], 102% (inactive) in experiment [8], -41.1% (active) in experiment [9] and 106% (inactive) in experiment [10].

Regarding `CC/C(=C/c1ccc(OC)cc1OC)[N+](=O)[O-]`, the growth in experiment [1] is 6.34% (active); in [2], 2.47% (active); in experiment [3], -7.24% (active); in experiment [4] it was 18.4% (inactive); in [5], 35.9% (inactive); in [6] it was 93.7% (inactive). Further, the growth in experiment [7] was 124% (inactive); in experiment [8] it was 39.6% (inactive); in experiment [9] it was 58.7% (inactive); in experiment [10] it was 77.6% (inactive).

Take `COc1ccc(/C=C\[N+](=O)[O-])cc1OC`: the growth was 85.7% (inactive) and 65.5% (inactive) in experiment [1]; 16.6% (inactive) and -16.1% (active) in experiment [2]; 20.7% (inactive) and -31.7% (active) in experiment [3]; 73.9% (inactive) and 75.7% (inactive) in experiment [4]; 110% (inactive) and 79.4% (inactive) in experiment [5]; 73.7% (inactive) and 80.5% (inactive) in experiment [6]. For the same compound, the growth in experiment [7] is 106% (inactive) and 95.9% (inactive); in experiment [8], -5.78% (active) and 59.2% (inactive); in [9], 55.6% (inactive) and 37% (inactive); in experiment [10], 71.2% (inactive) and 94.4% (inactive).

In the case of `COc1cc2c(c(OC)c1OC)-c1ccc(O)c(=O)cc1[C@@H](NC(C)=O)CC2`, the growth is 46.6% (inactive) in experiment [1]; 30.1% (inactive) in [2]; 40.9% (inactive) in [3]; 36.7% (inactive) in experiment [4]; 70.1% (inactive) in [5]; 46.5% (inactive) in experiment [6]. Also, the growth in [7] was 66.9% (inactive); in experiment [8], 51.9% (inactive); in [9] it was 3.49% (active).

Turning to `O=[N+]([O-])/C=C/c1ccc([N+](=O)[O-])cc1`, the growth was 47% (inactive) and 47.8% (inactive) in experiment [1]; 3.64% (active) and 20.5% (inactive) in experiment [2]; -51.5% (active) and 17.3% (inactive) in [3]; 28% (inactive) and 92% (inactive) in experiment [4]; 71.7% (inactive) and 125% (inactive) in experiment [5]; 85.6% (inactive) and 86.6% (inactive) in [6]. Moreover, the growth in experiment [7] was 92.6% (inactive) and 110% (inactive); in [8], -20.2% (active) and 66.6% (inactive); in experiment [9] it was -98.4% (active) and 36.6% (inactive); in experiment [10], -2.35% (active) and 93.8% (inactive).

Regarding `O=C(O)c1cc(Cc2ccc(O)c(C(=O)O)c2)ccc1O` (tested in a mixture with another compound), the growth was 54.3% (inactive) in [1]; 80.4% (inactive) in [2]; -5.46% (active) in experiment [3]; 68.1% (inactive) in [4]; 65.1% (inactive) in experiment [5]; 66.9% (inactive) in experiment [6]. Further, the growth in experiment [7] is 95.4% (inactive); in [8], -81.4% (active); in experiment [9] it was 70.4% (inactive); in [10], 72.6% (inactive).
